Screens as filed in PubChem.
KB-V1 MDR tox: qHTS assay for MDR1-selective chemotherapeutics: Primary screen using the drug-selected MDR subline cells KB-V1. actives 3.4% (n = 400,000). AID 1347076, 2019. KB-V1 MDR cells viability, CellTiter-Glo, 72 h. Potency, µM (titrated, usually from 46.1 µM), most hits filed as cytotoxic; also: % is scaled to controls: 0 for no effect and ±100 for the full control effect; nearly all actives have a fitted effect of over 60% in size
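KB-V1, DMEM (no phenol red) + 10% FBS; cpd pin-transferred, titration series; 72 h, 37 degrees C; CellTiter-Glo, luminescence. Data normalized, curve-fit.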
HT1080NT lethal: qHTS for induction of synthetic lethality in tumor cells producing 2HG: qHTS for the HT-1080-NT fibrosarcoma cell line; actives 1.6% (n = 360,000); Potency, µM (doses to about 46.1 µM), inactives show top-dose activity, negative = less viability, most hits filed as cytotoxic; HT-1080-NT fibrosarcoma viability, CellTiter-Glo ATP luminescence, 48 h;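 also: NT is the 2HG producing partner of a matched IDH1 knockdown line; 0% = DMSO-treated cells and -100% = media-only wells without cells; nearly all actives have a fitted effect of over 55% in size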
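Read-out is CellTiter-Glo luminescence after 10 minutes at room temperature, following 48 hours' compound treatment of HT-1080-NT cells (750 cells/well, RPMI, 5% FBS, 37 degrees C).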
SW480 rerep: A quantitative high throughput screen for small molecules that induce DNA re-replication in SW480 colon adenocarcinoma cells. SW480 DNA re-replication, Hoechst DNA content imaging, 48 h. Potency, µM (series often up to 46.1 µM), without a hit: at the highest dose re-replication activation, most hits filed as activators. actives 1.8% (n = 340,000). AID 624297, 2012; also: % of control where 0% means no effect; nearly all actives have a fitted effect of over 55% in size
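Treated cells incubate 48 hr (37 C, 5% CO2), are stained 40 min with Hoechst, and nuclear fluorescence is enumerated; a rise in nuclei with high DNA signal marks re-replication.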
KB-3-1 cytotox: qHTS assay for MDR1-selective chemotherapeutics: Primary screen using the parental adenocarcinoma cell KB-3-1 | KB-3-1 viability, CellTiter-Glo ATP luminescence, 72 h | Potency, µM (doses to about 46.1 µM), usual class: cytotoxic | actives 1.4% (n = 400,000) | AID 1347075, 2019; also: % is scaled to controls: 0 for no effect and ±100 for the full control effect; nearly all actives have a fitted effect of over 60% in size
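Parental KB-3-1 adenocarcinoma cells in phenol-red-free DMEM with 10% FBS were pin-treated with compounds at several concentrations, incubated 72 h at 37 °C, and viability read by CellTiter-Glo luminescence; concentration-effect curves were fitted after normalization.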
HT1080 IDH1KD tx: qHTS for induction of synthetic lethality in tumor cells producing 2HG: qHTS for the HT-1080-IDH1KD cell line; HT-1080 IDH1 knockdown viability, ATP luminescence, 48 h; Potency, µM (top dose mostly 46.1 µM), for inactives: at the highest dose activity, negative = toxicity, hits mostly cytotoxic; actives 2% (n = 360,000); AID 686971, 2013;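 also: 0% = DMSO wells and -100% = cell-free medium wells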
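Using the IDH1-knockdown HT-1080 line run in the same batch and compound series as the NT line, viability after 48 h at 37 °C was determined by CellTiter-Glo luminescence and expressed as % activity.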
MCF10A rerep: A quantitative high throughput screen for small molecules that induce DNA re-replication in MCF 10a normal breast cells. actives 2.9% (n = 350,000). Potency, µM (series often up to 46.1 µM), without a hit: top-dose activity, positive = re-replication, hits mostly activators. MCF 10A DNA re-replication, Hoechst nuclear intensity, 48 h; also: % of control where 0% means no effect; nearly all actives have a fitted effect of over 50% in size
The depositor's hits bear a star; i = inactive; ? = inconclusive; / = no result given; [ ] = remark or other dose. Shown are actives, neighbours in structure and some others; about 8% of the full set was active somewhere. Calls follow the shape of the dose curve; as a rule, active = well fitted curve in the direction sought with a large enough effect; inconclusive = small, poorly fitted or top-dose-only effect, or another doubt; inactive = no such curve, though single readings can be large; an effect the other way counts as inactive or inconclusive. Potency is read from the fitted curve at half-maximal effect.

SMILES | KB-V1 MDR tox | HT1080NT lethal | SW480 rerep | KB-3-1 cytotox | HT1080 IDH1KD tx | MCF10A rerep
CCCCNCCOCCOc1ccc(C)cc1Br | 16µM* | -30% | ? | i | -23% | ?
O=[N+]([O-])c1cc(Cl)c2cccnc2c1O | ? | ? | ? | ? | ? | 2.6µM*
Cc1cc(C(=O)NC(C)Cc2ccccc2)cc(C)c1[N+](=O)[O-] (stereo not given) | ? | 0% | 4% | i | 6% | 9%
O[C@@H]1[C@@H](O)C=C2CCN3Cc4cc5c(cc4[C@H]1C23)OCO5 (stereo not given in full) | 5.2µM* | 1.8µM* | ? | 8.2µM* | 5.8µM* | 1%
CCOC(=O)c1ccc(NC(=O)CSc2nc(=O)n(CCN3CCOCC3)c3c2CCC3)cc1 | i | ? | 2% | i | -15% | 4%
O=C(CCc1ccc(S(=O)(=O)N2CCOCC2)cc1)N/N=C/c1ccc(O)c(O)c1O | i | -4% | 2% | i | 0% | 10%
Cc1cccc(N2CCN(C(=O)COc3ccc4ccc(=O)oc4c3)CC2)c1C | i | -22% | -4% | i | 3% | -8%
COc1ccc(NC(=O)c2c(F)cccc2F)cc1S(=O)(=O)Nc1ccc(Br)cc1 | 10µM* | -1% | ? | i | -19% | ?
COc1ccc(CNC(=O)c2cc3c(C)nc4ccccc4c3o2)c(OC)c1 | 12µM* | -6% | 3% | ? | ? | 1%
CCNC(=O)C1(C)CCN(C(=O)c2cccc(OC(C)=O)c2C)C1 (stereo not given) | i | 24% | / | i | 5% | /
C[C@H](NC(c1ccc(F)cc1)c1ccc2cccnc2c1O)c1ccccc1 (stereo not given in full) | i | / | / | ? | / | /
Cc1oc(C(C)(C)C)cc1C(=O)Nc1ccc2c(c1)OCO2 | i | -18% | -10% | i | -17% | 0%
CCOc1ccc(NC(=O)[C@@H](c2ccccc2)N2Cc3ccccc3C2=O)cc1 | i | / | / | i | / | /
O=C(Nc1ccc(Cl)cc1)c1ccc(S(=O)(=O)N2CCOCC2)cc1 | i | 3% | -12% | i | -7% | 10%
Cc1ccc[n+](CC(=O)Nc2ccc([N+](=O)[O-])cc2)c1 | i | -14% | ? | i | 16µM* | 0%
CC1(C(=O)Nc2ccc3c(c2)OCO3)CCN1C(=O)Cc1cccs1 (stereo not given) | i | -5% | / | i | -2% | /
CCc1nc2ccc(C(=O)Nc3cc(-c4ccccc4)ccc3OC)cn2c1N(CC)CCN(C)C | ? | 18µM* | / | ? | 13µM* | /
C=CCOc1ccc(CN(C)C(=O)c2ccc(CNS(=O)(=O)c3ccc(C)c(C)c3)cc2)cc1 | ? | ? | -9% | 13µM* | ? | ?
CCCCCCn1c(N2CCN(c3cccc(Cl)c3)CC2)nc2c1c(=O)[nH]c(=O)n2C | 16µM* | 0% | -2% | ? | -6% | ?
COc1ccc(C2NCCc3c2[nH]c2ccccc32)cc1CSc1nc2ccccc2s1 (stereo not given) | 23µM* | 23µM* | / | ? | 23µM* | ?
COC(=O)c1ccccc1NC(=O)CCCn1nc(C)c2sc3ccccc3c2c1=O | i | / | / | i | / | /
C=CC(=O)Nc1sc2c(c1C(N)=O)CCCC2 | ? | -15% | ? | ? | -15% | 21µM*
NC(=O)c1c(NC(=O)c2ccncn2)sc2c1CCCC2 | i | / | / | ? | / | /
CCOC(=O)C1=C(c2ccccc2)NC(N)=NC1c1ccc(OCc2ccc(Cl)cc2)c(OC)c1 (stereo not given) | i | 6% | ? | ? | -6% | 18µM*
